According to PubChem BioAssay AID624483 (NMMLSC, 2012):
About 11,000 (3.1%) of roughly 360,000 compounds were called active. Not shown: some 2% with an inconclusive outcome. The list comes from a sample in which actives are over-represented; it also holds similar structures and randomly drawn compounds. Values without a mark were called inactive. No stated cut-off is given here; in the data, active means fluorescence intensity above about 16000; inconclusive means no clear call, values can overlap the other calls; inactive means below that.

Test: counter-screen for toxin protease inhibitors: compound fluorescence, primary screen, artefact control for toxin protease inhibitor project, biochemical, multiplex microsphere, HTS (AID 624483)
Details: compound autofluorescence counterscreen, microsphere flow cytometry; stronger effect = higher value
With `CCCNC(=O)C1(C)CCCN(Cc2c(C)nn(-c3ccccc3)c2C)C1` (configuration not stated) the fluorescence intensity was 3870.
For `CCOC(=O)N1CCN(C(=S)Nc2ccc(C)cc2C)CC1`, the fluorescence intensity was 2140.
Compound `CCCCCCCCOC1OC(CO)C(O)C(O)C1NC(C)=O` (configuration not stated) has a fluorescence intensity of 4290.
`CCOC(=O)c1sc(NC(=O)c2sc(C)nc2C)nc1C` showed a fluorescence intensity of 3060.
For `C=CCn1c(COc2ccc(F)cc2)nnc1SCC(=O)Nc1cccc(S(N)(=O)=O)c1`, the fluorescence intensity was 4780.
In the case of `CCC(C)NC(=O)CSC1=Nc2ccccc2C2=NC(CCC(=O)NCc3ccco3)C(=O)N12` (configuration not stated), the fluorescence intensity is reported as 19500 (active).
Work on `CCCCC[C@H](C)N1C[C@@H](COCc2ccccc2)Oc2cc(N3CCC[C@@H]3CO)ccc2S1(=O)=O` yielded a fluorescence intensity of 5890.
Compound `O=C1C(Cl)=C(N2CCOCC2)C(=O)N1c1ccccc1` has a fluorescence intensity of 5720.
Compound `COc1ccccc1Cc1c(-c2ccc(Cl)cc2)nc2c3ccccc3ccn12` has a fluorescence intensity of 6870.
For `Cc1occc1C(=O)Nc1cccc(Cn2cccn2)c1`, the fluorescence intensity was 16800 (active).
Work on `CNC[C@H]1OCc2cnnn2CCCC(=O)N([C@H](C)CO)C[C@@H]1C` yielded a fluorescence intensity of 4160.
For `Cc1ccccc1CSCC(=O)NC(=O)NC(C)(C)C`, the fluorescence intensity was 11200.
With `Cc1occc1C(=O)Nc1nnc(C2CCCCC2)s1` the fluorescence intensity was 22300 (active).
Work on `Brc1ccc(-c2noc(-c3ccccc3)n2)o1` yielded a fluorescence intensity of 4610.
In the case of `CC(C)(C)c1ccc(CN2C(=O)CN=C(c3ccccc3)c3ccccc32)cc1`, the fluorescence intensity is reported as 16300 (active).
`CCOC(=O)CN1C(=O)C(=O)c2cc(C)ccc21` gave a fluorescence intensity of 3160.
`O=C(c1ccc(F)cc1)N1CCC(C(=O)N2CCN(S(=O)(=O)c3ccccc3Br)CC2)CC1` showed a fluorescence intensity of 6500.
With `CC1CCC(NC(=O)c2ccc(N3CCCC3=O)cc2)CC1` (configuration not stated) the fluorescence intensity was 21800 (active).
`COc1cccc(CN2CCC(C(=O)NC(c3ccc4c(c3)OCO4)c3ccccn3)CC2)c1` (configuration not stated) showed a fluorescence intensity of 3800.
`CC(C)NC(=O)CSc1nnc(COc2ccccc2Cl)o1` showed a fluorescence intensity of 4480.
In the case of `Cn1c(=O)[nH]c(=O)c2c1[nH]c(=S)n2Cc1ccccc1`, the fluorescence intensity is reported as 5200.
Compound `CCOCCCN(C(=O)Cn1nnc(-c2ccc(OC)c(OC)c2)n1)C(CC)C(=O)NC1CCCC1` (configuration not stated) has a fluorescence intensity of 3360.
For `COc1ccc(NC(=O)CN(C)S(=O)(=O)c2ccccc2)cc1OC`, the fluorescence intensity was 16600 (active).
For `CCCc1nc2c3ccccc3ccn2c1Cc1ccccc1C(F)(F)F`, the fluorescence intensity was 5310.
`CCOc1ccc(-c2nnn(CC(=O)N3CCN(c4ccc(F)cc4)CC3)n2)cc1OCC` showed a fluorescence intensity of 6120.
In the case of `O=C(Nc1ccc(Cl)cc1)c1csc([C@@H]2O[C@H](CO)[C@H](O)[C@H](O)[C@H]2O)n1`, the fluorescence intensity is reported as 3610.
Compound `COc1ccc(CCNC(=O)Nc2ccc3c(c2)c(=O)n(C)n3C)cc1OC` has a fluorescence intensity of 3460.
With `CCN(CC)C(=O)C1CCCN(Cc2cccc(Cl)c2)C1` (configuration not stated) the fluorescence intensity was 2940.
For `CC(=O)NC(=S)NNC(=O)c1ccc(Br)cc1`, the fluorescence intensity was 4310.
Compound `Oc1cccc2cc(-c3ccncc3)cnc12` has a fluorescence intensity of 2990.
With `COc1ccccc1-c1cc(NC(C)=O)c2ncc(-c3ccc(F)cc3)n2c1` the fluorescence intensity was 3190.
For `COC(=O)c1[nH]c2ccccc2c1NS(=O)(=O)c1ccc(OC)cc1OC`, the fluorescence intensity was 20900 (active).
Work on `Cc1ccc2c(c1)N(CC(=O)N1CCCC(C)C1)C(=O)CO2` (configuration not stated) yielded a fluorescence intensity of 6170.
In the case of `N#Cc1cccc(NC(=O)c2cc(C3CCCCN3C(=O)CCc3ccccc3)on2)c1` (configuration not stated), the fluorescence intensity is reported as 4290.
Work on `CCOC(=O)CSc1ccccn1` yielded a fluorescence intensity of 2150.
In the case of `COCCOC(=O)c1sc(=S)n(CCOC)c1N`, the fluorescence intensity is reported as 23500 (active).
With `C=CCc1cccc2cc(C(=O)OCC)c(=O)oc12` the fluorescence intensity was 2480.
Compound `CC1(C(=O)NS(=O)(=O)c2ccc(Cl)cc2)CCN1C(=O)CC1CCCC1` (configuration not stated) has a fluorescence intensity of 3020.
Work on `CC(OC(=O)c1ccccc1OCc1ccc(Cl)cc1)C(N)=O` (configuration not stated) yielded a fluorescence intensity of 4810.
Compound `Cc1ccc(C2SCC(=O)N2c2ccccc2)cc1` (configuration not stated) has a fluorescence intensity of 3540.
`Cc1cc(-c2ccccc2)nc(N2CCC(C(=O)NC34CC5CC(CC(C5)C3)C4)CC2)n1` gave a fluorescence intensity of 3890.
For `CCOC(=O)C1CCCN(C(=O)c2ccc(N(C)C)cc2)CC1` (configuration not stated), the fluorescence intensity was 2830.
`Cc1cccc(CN2CCN(C3CN(Cc4cn(Cc5cc(C)cc(C)c5)nn4)S(=O)(=O)C3)CC2)c1` (configuration not stated) gave a fluorescence intensity of 4640.
With `CC1(C)CC(=O)C=C(NCCCNC2CCCCC2)C1` the fluorescence intensity was 16400 (active).
For `C[C@H]([C@@H](O)[C@@H](O)[C@@H](C)C(C)(C)C)[C@H]1CC[C@H]2C3CC[C@H]4C[C@H](OS(=O)(=O)O)[C@@H](OS(=O)(=O)O)C[C@]4(C)[C@H]3CC[C@]12C` (some centres not stated), the fluorescence intensity was 4680.
With `CCCNC(=O)CSc1nc(Cc2ccccc2)nc2ccccc12` the fluorescence intensity was 2990.
For `COc1ccc(CCCc2nnc(SCc3nc4ccccc4c(=O)[nH]3)n2C)cc1`, the fluorescence intensity was 4610.
Work on `Cc1ccc(NC(=O)Nc2ccc3oc(C)nc3c2)cc1` yielded a fluorescence intensity of 4170.
In the case of `Cc1cc(C)nc(NC(=O)Nc2ccccc2C(F)(F)F)n1`, the fluorescence intensity is reported as 21400 (active).
`O=C(c1c(F)cccc1Cl)N1CCN(c2ccccn2)CC1` showed a fluorescence intensity of 6090.
`Cc1ccccc1N1CCN(S(=O)(=O)c2ccc3ccccc3c2)CC1` showed a fluorescence intensity of 4580.
Work on `c1ccc2c(CNn3cnnc3)cccc2c1` yielded a fluorescence intensity of 2660.
With `COc1ccc(C2C(C#N)=C(N)Oc3cc(N)ccc32)cc1OC` (configuration not stated) the fluorescence intensity was 23300 (active).
In the case of `COC(=O)c1ccc2nc(-c3ccc(Cl)cc3)c(Cc3cccc(F)c3)n2c1`, the fluorescence intensity is reported as 6340.
With `Clc1ccccc1SCc1nc2ccccc2[nH]1` the fluorescence intensity was 24700 (active).
With `COc1cccc(C(=O)NC(=O)Nc2nc(C)cc(C(F)(F)F)n2)c1` the fluorescence intensity was 4900.
For `Cc1occc1C(=O)NC1CCCN(Cc2ccc(CC(C)C)cc2)C1` (configuration not stated), the fluorescence intensity was 7560.
For `Nc1nnnn1/N=C/c1cccs1`, the fluorescence intensity was 21800 (active).
`OCCNc1nc(Nc2ccc(Cl)c(Cl)c2)nc2ccccc12` gave a fluorescence intensity of 3890.
Work on `CCOC(=O)N1CCN(c2c(NCCCN3CCCC(C)C3)c(=O)c2=O)CC1` (configuration not stated) yielded a fluorescence intensity of 4370.
With `COc1ccc(C(=O)N/N=C2\CCS(=O)(=O)c3ccc(F)cc32)cc1OC` the fluorescence intensity was 4530.
`CCOC(=O)N1CCC(NC(=O)CCc2ccccc2)CC1` gave a fluorescence intensity of 3630.
`CCOC(=O)CSc1nnc(CNC(=O)c2ccco2)n1-c1ccc(F)cc1` showed a fluorescence intensity of 8100.
Compound `CCC(Oc1ccccc1)C(=O)OCC(=O)Nc1c(C)nn(-c2ccccc2)c1C` (configuration not stated) has a fluorescence intensity of 3640.
For `Cc1ccc(C(=O)c2c(NC(=O)c3ccccc3)sc(C)c2C)cc1`, the fluorescence intensity was 24600 (active).
Work on `Cc1cc(C)c(NC(=S)N2CCCC2C(=O)O)c(C)c1` (configuration not stated) yielded a fluorescence intensity of 2490.
In the case of `CCCCC(CC)C(=O)Nc1ccc(Cl)cn1` (configuration not stated), the fluorescence intensity is reported as 21400 (active).
`O=C(CN1CCN(c2ccc(F)cc2)CC1)Nc1cccc(C(F)(F)F)c1` showed a fluorescence intensity of 2100.
Work on `CCCCCCCCN1C(=O)[C@H](CC(=O)NCC23CC4CC(CC(C4)C2)C3)C[C@@]2(C(=O)OC)CCCCC=C12` yielded a fluorescence intensity of 5660.
With `COc1cccc(C(=O)NNC(=O)c2ccccc2Br)c1` the fluorescence intensity was 16700 (active).
For `CCOC(=O)C1=C(c2ccccc2)NC(=O)NC1c1cc(OCC)c(O)c([N+](=O)[O-])c1` (configuration not stated), the fluorescence intensity was 3560.
With `O=C(NC1CCCC1)C(c1ccco1)N(C(=O)c1csnn1)c1ccccc1` (configuration not stated) the fluorescence intensity was 3410.
Work on `CCOC(=O)C1CCN(C(=O)Cn2cc(C#N)c3ccccc32)CC1` yielded a fluorescence intensity of 3760.
Work on `CC(c1ccccn1)N(C)C(=O)c1ccc2nc(Cc3cccc(Cl)c3)oc2c1` (configuration not stated) yielded a fluorescence intensity of 5500.
In the case of `O=C(Nc1c(-c2ccccc2)nc2c(Br)cc(Br)cn12)c1ccco1`, the fluorescence intensity is reported as 3100.
In the case of `COc1ccc(C(C)C)cc1-c1ccc2nncn2c1`, the fluorescence intensity is reported as 3610.
`O=c1c2ccccc2ncn1/N=C/c1ccccc1` gave a fluorescence intensity of 3940.
`CC(=O)Nc1ccc(NC(=O)CCCNC(=O)c2ccc(Cl)cc2)cc1` gave a fluorescence intensity of 5820.
`COc1ccc(Br)cc1CN(C)C(=O)C1CC(=O)N(C2CCCC2)C1` (configuration not stated) showed a fluorescence intensity of 3870.
In the case of `COc1ccccc1CC(=O)Nc1ccc(S(=O)(=O)N2CCCC2)cc1`, the fluorescence intensity is reported as 4360.
Work on `CC(=O)Nc1ccc(NC(=O)CSc2nnc(COc3ccccc3C)n2CC2CCCO2)cc1` (configuration not stated) yielded a fluorescence intensity of 3370.
In the case of `COc1ccc(N2CCN(CCNC(=O)c3nnc(Cc4c(F)cccc4Cl)o3)CC2)cc1`, the fluorescence intensity is reported as 24000 (active).
With `COc1ccc2c(c1)CCc1c(C(=O)Nc3c(C)n(C)n(-c4ccccc4)c3=O)noc1-2` the fluorescence intensity was 21100 (active).
In the case of `Cc1ncc([N+](=O)[O-])n1CCOC(=O)c1ccc(Br)cc1`, the fluorescence intensity is reported as 4830.
For `COc1ccc(N2CCN(C(c3cc4ccc(C)cc4[nH]c3=O)c3nnnn3C3CCCC3)CC2)cc1` (configuration not stated), the fluorescence intensity was 24400 (active).
For `Cc1cc(C)cc(NC(=O)CN2C(=O)c3ccccc3C2=O)c1`, the fluorescence intensity was 4110.
In the case of `OCCc1ccc(NCCc2ccco2)cc1`, the fluorescence intensity is reported as 6000.
For `CCN(Cc1cc2cc(C)ccc2[nH]c1=O)S(=O)(=O)c1ccccc1`, the fluorescence intensity was 16600 (active).
Work on `O=C(Cn1cc(C(F)(F)F)ccc1=O)N/N=C/c1ccc(Cl)cc1Cl` yielded a fluorescence intensity of 1980.
With `Cc1ccc(S(=O)(=O)N2CCC(=O)N([C@H](COCc3ccccc3)Cc3ccccc3)CC2)cc1` the fluorescence intensity was 4440.
Work on `Cn1c2c(c(=O)n(C)c1=O)[C@@H]1c3c(ccc4ccccc34)OC[C@@H]1CO2` yielded a fluorescence intensity of 3510.
Work on `Cn1c(=O)cc(OCC(=O)N2CCN(c3ccccc3F)CC2)c2ccccc21` yielded a fluorescence intensity of 2380.
